A selection: hits, their analogues and other compounds. The true share with any hit is near 21%.
CHX counter: affects cycloheximide protein synthesis inhibition readout, counter-screen; cell reporter, cycloheximide protein synthesis inhibition counterscreen; max response, %; actives 12% (n = 300,000); AID 2314; in the data active = max response mostly above about 13%, no sharp cut-off; inactive = mostly below about 14%; note: read at 38.3 µM for the half of the compounds with a filed dose; 0% is about no effect
HCV inh: inhibitors of hepatitis C virus infection | actives 3.4% (n = 340,000) | Huh7.5.1 HCVcc-Cre infection, luciferase reporter, 44 h | Potency, µM (titrated, usually from 41.8 µM), inactives show at the top dose activity change, negative = inhibition, hits mostly inhibitors; note: potency is the fitted concentration of half-maximal effect; % is set by controls: 0 for no effect and ±100 for the full control effect
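Cells (1,000/well) were plated 4 h before compound, then infected with HCVcc-Cre virus (~0.5 moi). After 44 h further culture, infection was read as luciferase luminescence following a 15 min substrate incubation at room temperature.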
HCMV antiviral: human cytomegalovirus inhibition; HFF cells, HCMV-luciferase reporter, 72 h; hits give low values; activity change, negative = inhibition, % at 57.5 µM; actives 4.5% (n = 410,000); in the data active = activity change below about -60%; inconclusive = no clear call, values can overlap the other calls; inactive = above about -39%; note: % is set by controls: 0 for no effect and ±100 for the full control effect
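Luciferase read-out from HCMV-luciferase-infected HFFs (MOI 1 PFU/cell) 72 h post infection at 37C; compounds added after 16 h cell attachment; activity normalized between buffer-only basal and Salinomycin (10uM) inhibitor controls.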
Shiga inhibitor: Shiga toxin inhibition; Vero cells, Shiga toxin protein synthesis inhibition reporter; inhibition, % at 38.7 µM; actives 9.2% (n = 290,000); in the data active = inhibition mostly above about 28%, no sharp cut-off; inactive = mostly below about 43%; note: 0% is about no effect
Pf growth 48h: P. falciparum growth inhibition at 48 hours (one generation). actives 5.9% (n = 310,000). Potency, µM (series often up to 28.7 µM), inactives show top-dose activity change, negative = inhibition, most hits filed as inhibitors. P. falciparum luciferase growth in erythrocytes, 48 h; note: potency is the fitted concentration of half-maximal effect; % is set by controls: 0 for no effect and ±100 for the full control effect
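Read-out is firefly luciferase luminescence from an integrated reporter in P. falciparum, so falling signal marks reduced parasite growth. Infected erythrocytes were at 2% hematocrit and 0.1% parasitemia (final) in Albumax-supplemented RPMI 1640.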
Pf growth 96h: inhibits malaria parasite growth, 96 h. P. falciparum luciferase reporter growth, 96 h. Potency, µM (top dose mostly 28.7 µM), inactives show at the highest dose activity change, negative = inhibition, most hits filed as inhibitors. actives 6.9% (n = 320,000); note: potency is the fitted concentration of half-maximal effect; % is set by controls: 0 for no effect and ±100 for the full control effect
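P. falciparum expressing integrated firefly luciferase grown in erythrocytes (2% hematocrit, 0.05% parasitemia final) with compounds for 96 hours at 37 C, 5% CO2. Growth inhibition read as loss of luminescence after adding luciferase detection reagent.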
Numbers without * were called inactive; ? = inconclusive; . = no result given; [ ] = another dose, or the depositor's remark. Unless noted, calls come from the whole dose curve; as a rule, active = well fitted inhibition curve with a large enough effect; inconclusive = small, poorly fitted or top-dose-only effect, or another doubt; inactive = no such curve, though single readings can be large or run the other way.

SMILES | CHX counter | HCV inh | HCMV antiviral | Shiga inhibitor | Pf growth 48h | Pf growth 96h
CN(Cc1ccc(Cl)s1)C(=O)CSc1nnc(C2CC2)n1C1CC1 | . | 20% | 0 | . | ? | ?
COc1ccc(C(=O)COC(=O)c2ccccc2O)c(OC)c1 | . | ? | 2 | . | 347% | 280%
COc1ccc(C(=O)/C=C/C(=O)N(CC(=O)NC2CCCCC2)Cc2ccc(F)cc2)c(O)c1 | -1 | ? | -116* | -4 | 9.3µM* | 2.3µM*
CCOC(=O)c1ccc(NC(=O)NCCc2ccccc2OC)cc1 | 11 | -24% | -22 | 33 | ? | ?
CCOc1ccc(OCc2ccc(C(=O)Nc3cccnc3)cc2)cc1 | . | ? | 4 | . | 16% | 11%
Cc1occc1C(=O)Nc1ccccc1 | 28* | . | . | 33* | . | .
COC(=O)c1ccc(NC(=O)N2CCCC(C(=O)c3ccccc3OC)C2)cc1 (centres undefined) | -2 | ? | ? | 27 | -5% | 23%
O=C(O)C(c1ccccc1)N1C(=O)c2cccc3cccc(c23)C1=O (centres undefined) | 1 | 9% | 16 | -16 | -17% | 1.5µM*
CCOC(=O)C1CCCN(C(=O)c2cccc(S(=O)(=O)N(C)c3ccc(C)cc3)c2)C1 (centres undefined) | . | ? | -2 | . | 13µM* | ?
C=CCn1c(C)cc(C(=O)COC(=O)/C=C/c2cccc(OC)c2)c1C | 27* | 13µM* | ? | 4 | -5% | 3%
CCOc1nc(NC(=O)NS(=O)(=O)Oc2cccc(Cl)c2)nc(-c2ccccc2)n1 | 17* | -4% | 2 | -17 | 27% | 31%
Cc1ccc(CSc2ccc3nnc(CCNS(=O)(=O)c4ccc(C)cc4)n3n2)cc1 | . | . | -3 | . | . | .
CC1CN(CCCCOc2cccc(Oc3ccccc3)c2)CC(C)O1 (centres undefined) | 7 | 20% | -14 | -6 | ? | ?
COC(=O)C1=CC(=O)N2CCN=C2S1 | . | . | 1 | . | . | .
Cn1ccsc1=NC(=O)c1ccccc1OC(F)F | 9 | 9% | -2 | -22 | -20% | ?
CC1(C(=O)NCCN2CCOCC2)C=CCN1C(=O)c1ccccc1 (centres undefined) | 26* | -9%[8.37 µM] | 33 | 41* | 13% | 0%
COc1ccccc1CNC(=O)Cn1nc(C)c([N+](=O)[O-])c1C | . | 1% | 18 | . | . | .
COc1ccc(NC(=O)CSC2CCCCC2)cc1 | 61* | 3% | 50 | 153* | 133% | .
COc1ccc(C2=NN(C(=O)CSc3ncccn3)C(c3cccc(OC)c3OC)C2)cc1 (centres undefined) | -1 | -1% | 6 | 7 | ? | ?
COc1cc(/C=C2\COC/C(=C\c3cc(OC)c(OC)c(OC)c3)C2=O)cc(OC)c1OC | 28* | 1µM* | -98* | 44* | 0.37µM* | 0.83µM*
CN(C)CCN(C(=O)c1cccc2ccccc12)c1nc2cc3c(cc2s1)OCO3 | 12 | 10µM* | -112* | 25 | 9.3µM* | ?
CCOC(=O)C1CCCN(c2ncnc3c2cnn3-c2ccc(Cl)cc2)C1 (centres undefined) | 17* | ? | -18 | 24 | ? | ?
Cc1cc(-c2ccc([N+](=O)[O-])cc2)nc2ccccc12 | 46* | -7% | 46 | 62* | 48% | 118%
COc1cccc(NC(=O)c2oc3ccccc3c2NC(=O)Cc2cccc(C)c2)c1 | . | . | 21 | . | . | .
CCCCNC(=O)COC(=O)c1cc(C)oc1C | -1 | 0% | 2 | 5 | -1% | 38%
SMILES | CHX counter | HCV inh | HCMV antiviral | Shiga inhibitor | Pf growth 48h | Pf growth 96h
CCOC(=O)[C@]12Cc3cc(C)ccc3[C@H]1N(Cc1ccccc1)C(=O)c1ccccc12 | . | -12%[8.37 µM] | -13 | . | . | .
O=C(OCCc1cc2ccccc2c(=O)o1)c1ccccc1C(F)(F)F | . | 22µM* | -3 | . | ? | ?
CCC(C)Nc1nc(-c2ccc3c(c2)NC(=O)CO3)cs1 (centres undefined) | 28 | ? | 3 | 50* | 94% | -2%
CN(Cc1ccccc1)C(=O)c1ccc(NC(=O)c2ccccc2)cc1 | -3 | . | 0 | -34 | ? | -5%
Cc1ccc(-c2c(C(=O)N3CCN(c4cccc(C)c4)C(C)C3)oc(=O)c3ccccc23)cc1 (centres undefined) | . | . | -70* | . | . | .
COc1ccc(C(=O)CC(=O)Nc2ccc([N+](=O)[O-])cc2)cc1 | 0 | 11µM* | ? | 1 | -18% | ?
O=C(Nn1cnc2ccccc2c1=O)c1ccccc1[N+](=O)[O-] | 24 | 8% | 24 | 22 | 12% | -15%
CC(C)(C)C1CCC(=NNC(=O)CN(c2ccccc2)S(C)(=O)=O)CC1 (centres undefined) | 43* | -1% | ? | 90* | 6% | 2%
CCOc1ccccc1Nc1nnc(SCC(=O)Nc2nc(-c3ccc(OC)cc3)cs2)s1 | 10 | -15% | 1 | 19 | ? | ?
COCCC(=O)N1CCC(Oc2ccc(C(=O)N3CCC[C@H]3CO)cc2)CC1 | 9 | -2% | 11 | 25 | 13% | ?
COc1ccc2c(c1)C(O)C(CO)C(C(=O)O)C2 (centres undefined) | . | 18% | 19 | . | . | .
CCN(CC)S(=O)(=O)c1csc(C(=O)OCC(=O)c2ccccc2)c1 | 33* | 5% | -19 | 41* | 0% | ?
CCOc1ccc(-n2ccnc2SCC(=O)Nc2nc3ccc(C)cc3s2)cc1 | . | . | -18 | . | . | .
COc1ccc(OC)c(NC(=O)c2ccc(Cl)cc2)c1 | 10 | -30% | 30 | 23 | -7% | -14%
Cc1cnc(=O)[nH]c1SCc1ccc(C(F)(F)F)cc1 | 25 | -1% | -5 | -2 | -4% | 1%
O=S(=O)(c1ccc(OCC2CO2)cc1)c1ccc(OCC2CO2)cc1 (centres undefined) | -2 | -14% | -68* | 3 | -7% | ?
Cc1occc1C(=O)N1CCN(c2ccc([N+](=O)[O-])cc2)CC1 | 0 | -26% | 41 | -13 | 0% | ?
COc1ccc(N2CCN(S(=O)(=O)/C=C/c3ccccc3)CC2)cc1 | -3 | -1% | -1 | -6 | 11% | 1%
CCc1ccc(C2c3c(-c4ccccc4O)n[nH]c3C(=O)N2Cc2cccnc2)cc1 (centres undefined) | . | . | 2 | . | . | .
CCN(CC)CCNc1cccc2sc3ccccc3c(=O)c12 | . | . | 9 | . | . | .

Screening data: PubChem, National Center for Advancing Translational Sciences (NCATS)
